Sampled rows, rich in hits. Any-hit rate of the full collection: about 10%.
PTEN del growth = growth suppression of PTEN-null HCT116, primary screen, cell-based, CellTiter-Glo; HCT116 PTEN-null viability, 60 h; active compounds read low; viability, % at 10 µM; hit rate 1.2% among 140,000; AID 827, 2007;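 active means viability at or below a set limit, 4 SD under the median of all tested compounds, cut at about 3.7% in these data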;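 further: PTEN knockout HCT116 line with beta catenin targeted HCT116 as companion control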
Insulin prom inh = inhibitors of insulin promoter-driven GFP, primary screen, imaging, TRM-6 cells (human fetal islet line), eGFP reporter, cell count; reporter expression induced with tamoxifen; inhibition, % at 2 µM; hit rate 0.9% among 130,000; AID 1273, 2008;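 active means inhibition above the mean plus 3 SD, with well images judged a real hit on visual review, cut at about 60% in these data, passing the limit was not always enough; inconclusive means inhibition over the cutoff but images rejected on review; inactive means inhibition not above the cutoff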
bCat KO growth = primary screen for growth suppressors in beta-catenin knockout HCT116 cells (colon tumor, human); HCT116 beta-catenin knockout viability, CellTiter-Glo, 60 h; active compounds read low; viability, % at 10 µM; hit rate 1.5% among 140,000; AID 818, 2007;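 active means viability at or under a set limit, the compound median less 4 SD, cut at about 6% in these data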
L major viab = Leishmania major promastigote growth inhibition, primary screen; Leishmania major promastigotes, resazurin fluorescence viability; inhibition, % at 10 µM; hit rate 9% among 200,000; in the data active means inhibition above about 50%;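 further: promastigotes grown with compound for 44 hours at 28 °C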
ROMK primary = ROMK potassium channel modulators, primary screen, cell-based, thallium flux, MLSMR library; ATP-sensitive inward rectifier potassium channel 1 (Homo sapiens), P48048; Tet-inducible ROMK, thallium flux fluorescence; actives lie on both sides; B-score at 10 µM; hit rate 2% among 130,000;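 active means signal ratio slope over the read window, or its plate-corrected B-score, at least 3 SD from the plate mean, either direction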;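 further: B-score of the F/F0 ratio slope over 7 to 12 s after thallium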
p97 inhibitor = inhibitors of human p97 ATPase, primary screen, biochemical. Transitional endoplasmic reticulum ATPase (Homo sapiens), P55072. hit rate 0.42% among 220,000. inhibition, % at 8 µM. AID 1481, 2009. recombinant p97 ATPase, Kinase-Glo ATP luminescence, 3 h; in the data active means inhibition above about 15%
Target sequence (P55072 whole entry, looked up): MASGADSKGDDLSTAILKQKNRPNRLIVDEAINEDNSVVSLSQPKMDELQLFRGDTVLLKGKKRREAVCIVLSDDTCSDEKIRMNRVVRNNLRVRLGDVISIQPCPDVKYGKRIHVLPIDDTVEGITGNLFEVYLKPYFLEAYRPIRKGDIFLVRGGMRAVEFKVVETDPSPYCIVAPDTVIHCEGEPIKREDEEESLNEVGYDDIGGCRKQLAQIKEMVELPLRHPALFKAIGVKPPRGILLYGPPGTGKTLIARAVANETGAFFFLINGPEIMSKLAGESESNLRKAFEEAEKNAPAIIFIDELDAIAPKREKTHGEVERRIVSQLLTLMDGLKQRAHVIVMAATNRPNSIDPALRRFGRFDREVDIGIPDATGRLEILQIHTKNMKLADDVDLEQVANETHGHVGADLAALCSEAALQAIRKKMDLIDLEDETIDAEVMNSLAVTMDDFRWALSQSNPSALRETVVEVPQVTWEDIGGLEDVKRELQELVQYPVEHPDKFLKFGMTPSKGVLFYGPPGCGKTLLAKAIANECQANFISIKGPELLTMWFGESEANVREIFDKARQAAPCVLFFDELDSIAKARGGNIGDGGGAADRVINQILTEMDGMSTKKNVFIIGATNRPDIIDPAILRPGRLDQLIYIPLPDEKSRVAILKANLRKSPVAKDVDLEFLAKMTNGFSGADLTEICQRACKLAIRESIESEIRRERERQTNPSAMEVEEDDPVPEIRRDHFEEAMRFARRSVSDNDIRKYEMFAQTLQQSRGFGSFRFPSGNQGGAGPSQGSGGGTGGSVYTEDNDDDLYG
Numbers stand for hits.

Screening O=C(N/N=C/c1ccc([N+](=O)[O-])o1)c1cc(-c2ccncc2)nc2ccccc12 returned PTEN del growth 3.3, bCat KO growth 2.8, L major viab 99.3, ROMK primary inactive and p97 inhibitor inactive.
Cc1nc2c(-c3ccc(F)cc3)c(C)nn2c(C)c1CCC(=O)Nc1ccccc1F was read as p97 inhibitor inactive.
O=C(NNC(=O)c1ccc([N+](=O)[O-])cc1Cl)c1ccncc1 was read as PTEN del growth inactive, Insulin prom inh inactive, bCat KO growth inactive, L major viab 84, ROMK primary inactive and p97 inhibitor inactive.
`c1ccc(COc2ccc(CN3CCN(c4ccccn4)CC3)cc2)cc1` gave PTEN del growth inactive, Insulin prom inh inactive, bCat KO growth inactive, L major viab 95 and p97 inhibitor inactive.
Screening c1ccc2c(c1)[nH]c1c3ccccc3sc21 returned p97 inhibitor inactive.
Screening Cc1ccc(NC(C)C(=O)N/N=C/c2ccc([N+](=O)[O-])s2)cc1 (stereo unspecified) returned L major viab 100.3, ROMK primary inactive and p97 inhibitor inactive.
`CCCC(=O)NC(c1ccccc1OC)c1ccc2cccnc2c1O` (stereo unspecified) gave Insulin prom inh inactive, L major viab 100, ROMK primary inactive and p97 inhibitor inactive.
For Cc1ccsc1C(=O)OCC(=O)N1CCc2ccccc2C1 the results were L major viab inactive, ROMK primary inactive and p97 inhibitor inactive.
O=C(NCc1ccccc1)Nc1cccn(Cc2ccc(F)cc2)c1=O was read as PTEN del growth inactive, Insulin prom inh inactive, bCat KO growth inactive, L major viab inactive, ROMK primary inactive and p97 inhibitor inactive.
Screening O=C(NC(=S)N1CCCCCC1)c1ccc(Cl)cc1Cl returned L major viab inactive, ROMK primary 7.1 and p97 inhibitor inactive.
Screening O=C(CSc1nc(CCC2CCCC2)nc2ccccc12)NCc1ccc2c(c1)OCO2 returned PTEN del growth inactive, Insulin prom inh inactive, bCat KO growth inactive, L major viab inactive, ROMK primary inactive and p97 inhibitor inactive.
Screening CCCCNc1nnc(SCC(=O)c2c[nH]c3ccccc23)s1 returned PTEN del growth inactive, Insulin prom inh inactive, bCat KO growth inactive, L major viab 67.1, ROMK primary inactive and p97 inhibitor inactive.
For O=C(Cc1ncc(C(F)(F)F)cc1Cl)NCCc1ccccn1 the results were Insulin prom inh inactive, L major viab inactive, ROMK primary inactive and p97 inhibitor inactive.
`CN(C)CCCC(=O)c1ccc2c(c1)OCO2` gave PTEN del growth inactive, Insulin prom inh inactive, bCat KO growth inactive, L major viab inactive, ROMK primary inactive and p97 inhibitor inactive.
`O=C(c1cccc(F)c1)N1CCC(N2CCCCCC2)CC1` gave PTEN del growth inactive, Insulin prom inh inactive, bCat KO growth inactive, L major viab 87, ROMK primary inactive and p97 inhibitor inactive.
For CCOC(=O)C1CCN(C(=O)c2cccnc2Cl)CC1 the results were PTEN del growth inactive, Insulin prom inh inactive, bCat KO growth inactive, L major viab inactive and p97 inhibitor inactive.
For C/C(=N\NC(=S)Nc1ccc(F)cc1)c1ccc2c(c1)OCCO2 the results were PTEN del growth inactive, Insulin prom inh inactive, bCat KO growth inactive, L major viab 77 and p97 inhibitor inactive.
Screening COc1ccc(OC)c(S(=O)(=O)Nc2cc(OC)c(Cl)cc2OC)c1 returned PTEN del growth inactive, Insulin prom inh inactive, bCat KO growth inactive, L major viab 62.3 and p97 inhibitor inactive.
`Clc1ccc(SCCCN2CCCCC2)cc1` gave p97 inhibitor inactive.
For CCS(=O)(=O)Nc1c(C(=O)OC)[nH]c2ccccc12 the results were PTEN del growth inactive, Insulin prom inh inactive, bCat KO growth inactive, L major viab inactive and p97 inhibitor inactive.
Screening NC(=O)[C@H](Cc1cc2ccccc2s1)NC(=O)[C@@H]1CC2(CC(c3cccc(NC(=O)[C@@H]4CCC(=O)N4)c3)=NO2)CN1C(=O)/C=C/Sc1ccccc1 (stereo partly specified) returned PTEN del growth inactive, Insulin prom inh inactive, bCat KO growth inactive, L major viab inactive, ROMK primary inactive and p97 inhibitor 17.
Screening c1ccc(CN2C3=NCCN3c3ccccc32)cc1 returned PTEN del growth inactive, Insulin prom inh inactive, bCat KO growth inactive, L major viab inactive, ROMK primary inactive and p97 inhibitor inactive.
CCCOC(=O)C[N+](C)(C)CCOC1CC2CCC1(C)C2(C)C (stereo unspecified) was read as p97 inhibitor inactive.
CN(c1cccc(NC(=O)CN(c2ccc(F)cc2)S(C)(=O)=O)c1)S(C)(=O)=O was read as L major viab inactive, ROMK primary inactive and p97 inhibitor inactive.
Cc1ccc(CN2CCN(Cc3cn[nH]c3-c3cccc(F)c3)CC2CCO)o1 (stereo unspecified) was read as L major viab inactive, ROMK primary inactive and p97 inhibitor inactive.
C(=N\Nc1nc2ccccc2[nH]1)/c1ccc2c(c1)OCO2 was read as Insulin prom inh inactive, L major viab 96, ROMK primary inactive and p97 inhibitor inactive.
`c1ccc(Cn2nnnc2C(c2ccccc2)N2CCN(c3nc4ccccc4s3)CC2)cc1` (stereo unspecified) gave PTEN del growth inactive, bCat KO growth inactive, L major viab 100, ROMK primary inactive and p97 inhibitor inactive.
CC1CCC(C(C)C)C(OCC(O)CNC(C)c2ccccc2)C1 (stereo unspecified) was read as L major viab 76.8, ROMK primary inactive and p97 inhibitor inactive.
Cc1nn(-c2ccccc2)c(C)c1C(=O)OCC(=O)N1CC(=O)Nc2ccccc21 was read as PTEN del growth inactive, Insulin prom inh 93, bCat KO growth inactive, L major viab inactive and p97 inhibitor inactive.
Screening c1csc(CNc2nc(-c3cccs3)nc3ccccc23)c1 returned Insulin prom inh inactive, L major viab 83, ROMK primary inactive and p97 inhibitor inactive.
Screening Cc1cc(/C=N/Nc2nc(N3CCOCC3)nc(N3CCOCC3)n2)c(C)n1-c1ccccc1 returned Insulin prom inh inactive, L major viab inactive, ROMK primary inactive and p97 inhibitor inactive.

Screening results from PubChem.
